GLS inh: inhibitors of human glutaminase (GLS); O94925; GLS enzymatic activity, qHTS titration; Potency, µM (top dose mostly 45.5 µM), without a hit: top-dose activity change, negative = inhibition, actives largely listed as inhibitors; 410,000 tested, 0.21% active; also: % is scaled to controls: 0 for no effect and ±100 for the full control effect
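Read-out is an Amplex red fluorescence increase coupled through glutamate oxidase and HRP, measured before and after 30 min room-temperature incubation. hKGA is in 45 mM KH2PO4 (pH 8.2) with 0.02% Tween-20; glutamine added as 1mM solution.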
HP1b binding inh: HP1-beta chromodomain-methylated histone interaction inhibition | P83916 | AlphaScreen HP1-beta / biotin-H3K9me3 peptide binding | Potency, µM (series often up to 114 µM), for inactives: at the highest dose activity change, negative = inhibition, actives largely listed as inhibitors | 390,000 tested, 0.56% active; also: nearly all actives have a fitted effect of over 70% in size
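HP1-beta protein (50 nM final) preincubated 30 min at room temperature with biotinylated H3(1-18)K9me3 peptide (50 nM) in PBS pH 7.4, 0.01% Tween-20, then compound added for 30 min. AlphaScreen streptavidin donor/nickel chelate acceptor beads (10 ug/mL final), 30 min dark, luminescence read.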
G9a inh: inhibitors of human histone lysine methyltransferase G9a; Q96KQ7; G9a H3K9 monomethylation, AlphaScreen, 2 h; Potency, µM (series often up to 102 µM), without a hit: at the top dose activity, negative = inhibition, hits mostly inhibitors; 350,000 tested, 8.8% active; AID 504332; also: % is scaled to controls: 0 for no effect and ±100 for the full control effect; nearly all actives have a fitted effect of over 75% in size
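Compounds were preincubated with 20 nM G9a for 15 min, after which biotinylated H3K9 peptide (500 nM) and SAM (20 uM) started a 2 h room-temperature reaction. Monomethylated product was quantified by antibody-based AlphaScreen chemiluminescence.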
JMJD2A Tudor: inhibitors of human JMJD2A Tudor domain; AID 504339; 390,000 tested, 4.4% active; O75164; Potency, µM (doses to about 114 µM), for the others: top-dose activity change, negative = inhibition, actives largely listed as inhibitors; AlphaScreen JMJD2A-Tudor / H3K4me3 peptide binding; also: % is scaled to controls: 0 for no effect and ±100 for the full control effect; nearly all actives have a fitted effect of over 50% in size
Target sequence (O75164 whole entry, looked up, the tested form may be a part): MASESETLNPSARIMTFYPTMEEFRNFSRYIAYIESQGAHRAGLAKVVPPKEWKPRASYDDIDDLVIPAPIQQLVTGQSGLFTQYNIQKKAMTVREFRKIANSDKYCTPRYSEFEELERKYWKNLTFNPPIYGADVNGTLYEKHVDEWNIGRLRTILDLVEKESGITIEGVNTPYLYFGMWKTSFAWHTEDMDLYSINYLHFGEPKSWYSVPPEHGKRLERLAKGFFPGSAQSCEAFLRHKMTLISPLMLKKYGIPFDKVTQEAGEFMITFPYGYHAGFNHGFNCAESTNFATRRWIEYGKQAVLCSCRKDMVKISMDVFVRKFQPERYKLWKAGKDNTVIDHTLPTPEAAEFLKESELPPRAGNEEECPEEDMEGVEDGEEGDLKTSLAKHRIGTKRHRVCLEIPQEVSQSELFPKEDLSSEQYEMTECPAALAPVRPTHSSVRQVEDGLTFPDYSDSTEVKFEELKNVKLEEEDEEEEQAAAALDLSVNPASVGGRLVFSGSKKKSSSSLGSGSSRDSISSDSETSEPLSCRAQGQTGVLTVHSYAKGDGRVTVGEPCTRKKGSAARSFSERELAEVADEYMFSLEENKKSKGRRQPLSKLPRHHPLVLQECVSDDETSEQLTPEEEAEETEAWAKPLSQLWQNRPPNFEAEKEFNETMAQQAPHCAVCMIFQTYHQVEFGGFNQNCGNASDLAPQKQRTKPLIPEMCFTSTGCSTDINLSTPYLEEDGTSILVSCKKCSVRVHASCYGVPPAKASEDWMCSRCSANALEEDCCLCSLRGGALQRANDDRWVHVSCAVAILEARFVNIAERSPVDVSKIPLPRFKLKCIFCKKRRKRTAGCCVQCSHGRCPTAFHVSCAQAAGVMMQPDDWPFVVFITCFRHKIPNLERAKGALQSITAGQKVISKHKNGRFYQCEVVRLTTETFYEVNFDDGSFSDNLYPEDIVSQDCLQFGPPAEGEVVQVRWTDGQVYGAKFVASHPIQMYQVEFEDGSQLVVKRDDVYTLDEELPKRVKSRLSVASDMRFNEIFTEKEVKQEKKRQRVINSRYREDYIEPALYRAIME
BAZ2B inh: inhibitors of human BAZ2B bromodomain; AID 504333; AlphaScreen BAZ2B-H3K14Ac peptide displacement; 360,000 tested, 4.4% active; Potency, µM (top dose mostly 114 µM), inactives show at the highest dose activity change, negative = inhibition, actives largely listed as inhibitors; Q9UIF8; also: % is scaled to controls: 0 for no effect and ±100 for the full control effect; nearly all actives have a fitted effect of over 60% in size
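Protein-peptide AlphaScreen: BAZ2B 50 nM, b-H3K14Ac 50 nM, 1x PBS pH 7.4 + 0.01% Tween-20. Preincubation 30 min RT; cpd 30 min RT (top 110 uM); beads 20 min RT, light-protected.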
* hit, by the source's call; ! = not active in a repeat; [ ] = another dose, or the depositor's remark. A selection: hits, their analogues and other compounds. The true share with any hit is near 10%. Calls follow the shape of the dose curve; as a rule, active = well fitted curve in the direction sought with a large enough effect; inconclusive = small, poorly fitted or top-dose-only effect, or another doubt; inactive = no such curve, though single readings can be large; an effect the other way counts as inactive or inconclusive. Potency is read from the fitted curve at half-maximal effect.

What do the screens show for `COC(=O)CCC(=O)Nc1ccc(N=Nc2ccccc2)cc1`?
GLS inh: 6%; HP1b binding inh: 6%; G9a inh: 10µM*; JMJD2A Tudor: inconclusive; BAZ2B inh: 40µM*

Results for COc1ccc2c(CC(=O)OCC(=O)Nc3ccc(S(N)(=O)=O)cc3)coc2c1 ?
GLS inh: 6%; HP1b binding inh: 6%; G9a inh: 11%[12.7 µM]; JMJD2A Tudor: -32%; BAZ2B inh: -10%

Results for N#Cc1cnc(NN)nc1 ?
GLS inh: inconclusive; HP1b binding inh: inconclusive; G9a inh: 50µM*; JMJD2A Tudor: 0.79µM*; BAZ2B inh: 22µM*

How did O=[N+]([O-])c1ccc(C[n+]2cccc(O)c2)cc1 do in these assays?
GLS inh: -8%; HP1b binding inh: 31%; G9a inh: -8%[2.33 µM]; JMJD2A Tudor: -3%; BAZ2B inh: 2%

What do the screens show for `Cc1ccc2nc(-c3ccccn3)c(Nc3ccccc3C)n2c1`?
GLS inh: 11%; HP1b binding inh: -21%; G9a inh: inconclusive; JMJD2A Tudor: 45µM*!; BAZ2B inh: 20µM*

Results for COc1ccc(C2=NN(C(=O)CCC(=O)O)C(c3ccccc3F)C2)cc1 (stereo unspecified) ?
GLS inh: -3%; HP1b binding inh: 36%; G9a inh: -3%; JMJD2A Tudor: 0%; BAZ2B inh: 0%

Results for O=C(/C=C/c1ccco1)N1CCC(Cc2ccccc2)CC1 ?
GLS inh: 42%; HP1b binding inh: -39%; G9a inh: 32µM*; JMJD2A Tudor: 50µM*; BAZ2B inh: 50µM*

How did CCOCCCNC(=O)C(Cc1ccccc1)NS(=O)(=O)c1ccc2c(c1)c(=O)n(C)c(=O)n2C (stereo unspecified) do in these assays?
GLS inh: 6%; HP1b binding inh: 13%; G9a inh: -23%; JMJD2A Tudor: -2%; BAZ2B inh: 0%

What do the screens show for `COC(=O)c1ccc(S(=O)(=O)N2CCCN(Cc3ccc(F)cc3)CC2)n1C`?
GLS inh: 5%; HP1b binding inh: 27%; G9a inh: 2%; JMJD2A Tudor: -17%; BAZ2B inh: -20%

How did CCN(CC)S(=O)(=O)c1cccc(-c2n[nH]c(=S)n2/N=C/c2ccc(OC)cc2)c1 do in these assays?
GLS inh: -22%; HP1b binding inh: -13%; G9a inh: inconclusive; JMJD2A Tudor: inconclusive; BAZ2B inh: -4%

How did COc1ccc(N2CCN(CC(O)COC(c3ccccc3)c3ccccc3)CC2)cc1 (stereo unspecified) do in these assays?
GLS inh: 25%; HP1b binding inh: inconclusive; G9a inh: 40µM*; JMJD2A Tudor: 45µM*; BAZ2B inh: 45µM*

Results for N[C@H](Cc1ccc(O)cc1)C(=O)O ?
G9a inh: 30%[59 µM]

How did COc1ccc(C(=O)NCC(c2ccc(N(C)C)cc2)N2CCc3ccccc32)cc1OC (stereo unspecified) do in these assays?
GLS inh: 26%; HP1b binding inh: inconclusive; G9a inh: 25µM*; JMJD2A Tudor: 20µM*; BAZ2B inh: 20µM*

What do the screens show for `COC(=O)/C=C/C(=O)N1CCN(c2ccccc2C)CC1`?
GLS inh: 15%; HP1b binding inh: 17%; G9a inh: 14%[59 µM]; JMJD2A Tudor: -19%; BAZ2B inh: 10%

What do the screens show for `Cc1cc(C)nc(SCCS(=O)(=O)Cc2ccccc2)n1`?
GLS inh: 8%; HP1b binding inh: 28%; G9a inh: -1%[12.7 µM]; JMJD2A Tudor: -12%; BAZ2B inh: 5%

How did O=C(/C=C/c1ccc2c(c1)OCO2)c1ccc[nH]1 do in these assays?
GLS inh: 2%; HP1b binding inh: 17%; G9a inh: -2%[59 µM]; JMJD2A Tudor: -35%; BAZ2B inh: -5%

What do the screens show for `CCOc1ccc2nc(NC(=O)CN3CCN(C)CC3)sc2c1`?
GLS inh: 12%; HP1b binding inh: 7%; G9a inh: 35µM*; JMJD2A Tudor: -18%; BAZ2B inh: inconclusive

Results for CCC(=O)N1c2ccc(S(=O)(=O)CCC(=O)NCc3ccccc3OC)cc2CC1C (stereo unspecified) ?
GLS inh: 10%; HP1b binding inh: 9%; G9a inh: inconclusive; JMJD2A Tudor: -15%

Results for O=C(NCCc1ccc(Cl)cc1)C1CCN(S(=O)(=O)c2ccc(-n3cnnn3)cc2)CC1 ?
GLS inh: -6%; HP1b binding inh: -11%; G9a inh: -5%; JMJD2A Tudor: 79µM*; BAZ2B inh: -3%

What do the screens show for `CN1CCN(CC#CCC(O)(c2ccccc2)c2ccccc2)CC1`?
GLS inh: -12%; HP1b binding inh: 15%; G9a inh: 71µM*; JMJD2A Tudor: -11%; BAZ2B inh: -22%

What do the screens show for `COc1ccc(CCNc2oc(COc3ccccc3Cl)nc2C#N)cc1OC`?
GLS inh: 2%; HP1b binding inh: -9%; G9a inh: inconclusive; JMJD2A Tudor: inconclusive; BAZ2B inh: inconclusive

Results for CCOC(=O)c1[nH]c(C)c(/C(O)=C2\C(=O)C(=O)N(CCCN(CC)CC)C2c2cccnc2)c1C (stereo unspecified) ?
GLS inh: -5%; HP1b binding inh: 61%; JMJD2A Tudor: 0%

How did CN(C)CCn1c(=O)n(Cc2ccco2)c(=O)c2c3c(sc21)CCCCC3 do in these assays?
GLS inh: 2%; HP1b binding inh: 9%; G9a inh: inconclusive; JMJD2A Tudor: inconclusive; BAZ2B inh: inconclusive

How did Cc1ccc(-n2c(C)cc(C(=O)OCC(=O)N(C)C3CCS(=O)(=O)C3)c2C)cc1 (stereo unspecified) do in these assays?
GLS inh: 10%; HP1b binding inh: -10%; G9a inh: 50µM*; JMJD2A Tudor: -23%; BAZ2B inh: inconclusive

How did Cc1cccc(NC(=O)CNC(=O)COc2cc(F)ccc2[N+](=O)[O-])c1C do in these assays?
GLS inh: -13%; HP1b binding inh: inconclusive; G9a inh: inconclusive; JMJD2A Tudor: inconclusive; BAZ2B inh: -3%

How did CCOC(=O)c1c(/N=C/c2cccc([N+](=O)[O-])c2O)sc(C)c1C do in these assays?
GLS inh: 19%; HP1b binding inh: 45µM*; G9a inh: 7.1µM*; JMJD2A Tudor: 50µM*; BAZ2B inh: 45µM*

How did CC1=C(C(=O)OCc2ccccc2)C(c2ccccc2)NC(=O)N1CCCCCC(=O)O (stereo unspecified) do in these assays?
GLS inh: 3%; HP1b binding inh: 44%; G9a inh: 79µM*; JMJD2A Tudor: -26%; BAZ2B inh: -10%

Results for N#Cc1cn(CCOc2ccc(F)cc2)c2ccccc12 ?
GLS inh: -8%; HP1b binding inh: 147%; G9a inh: 70%[59 µM]; JMJD2A Tudor: 61%; BAZ2B inh: 64%

Results for O=c1c(C(c2ccccc2)c2c(O)sc3ccccc3c2=O)c(O)sc2ccccc12 ?
GLS inh: 8%; HP1b binding inh: 22%; G9a inh: inconclusive; JMJD2A Tudor: -9%; BAZ2B inh: 28µM*
